# Laboratory results taken from the supplement of paper PMC9446081.
# ± gives the standard deviation of the averaged measurements.
# Legend:
# Assay in all cases: relative enzymatic activity vs untreated control (fraction); higher = less inhibition
# Settings in all cases: 100 µM; incubation time: 2 h at 37 C
# [1] = tested on: DNA gyrase
# Experimental: (§1)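 In vitro enzymatic inhibition assays (ProFoldin kits) for 12 purified essential E. coli enzymes or complexes, each treated with 218 active antibacterial compounds at 100 µM for 2 h at 37°C. Read-outs were fluorescence or absorbance (phosphate detection, dye binding), converted to activity via standard curves and expressed relative to untreated DMSO controls.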
# [2] = biological target: DNA helicase (UniProt P0ACB1)
# Chain of DNA helicase (P0ACB1 whole entry): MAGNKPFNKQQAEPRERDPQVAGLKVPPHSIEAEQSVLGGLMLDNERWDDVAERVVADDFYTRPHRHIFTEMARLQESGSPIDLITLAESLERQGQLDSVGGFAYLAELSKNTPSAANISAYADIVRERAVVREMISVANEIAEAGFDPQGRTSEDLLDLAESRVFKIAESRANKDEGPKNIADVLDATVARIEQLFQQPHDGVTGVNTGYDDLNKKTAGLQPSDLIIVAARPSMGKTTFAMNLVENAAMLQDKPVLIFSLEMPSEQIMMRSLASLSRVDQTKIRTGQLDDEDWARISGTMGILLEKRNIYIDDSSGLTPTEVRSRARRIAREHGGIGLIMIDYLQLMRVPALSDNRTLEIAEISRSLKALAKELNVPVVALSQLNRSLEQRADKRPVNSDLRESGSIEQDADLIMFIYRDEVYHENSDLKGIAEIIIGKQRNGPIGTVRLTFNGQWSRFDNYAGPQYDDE
# Experimental: as §1
# [3] = biological target: DNA ligase (UniProt B1XA82)
# Chain of DNA ligase (B1XA82 whole entry): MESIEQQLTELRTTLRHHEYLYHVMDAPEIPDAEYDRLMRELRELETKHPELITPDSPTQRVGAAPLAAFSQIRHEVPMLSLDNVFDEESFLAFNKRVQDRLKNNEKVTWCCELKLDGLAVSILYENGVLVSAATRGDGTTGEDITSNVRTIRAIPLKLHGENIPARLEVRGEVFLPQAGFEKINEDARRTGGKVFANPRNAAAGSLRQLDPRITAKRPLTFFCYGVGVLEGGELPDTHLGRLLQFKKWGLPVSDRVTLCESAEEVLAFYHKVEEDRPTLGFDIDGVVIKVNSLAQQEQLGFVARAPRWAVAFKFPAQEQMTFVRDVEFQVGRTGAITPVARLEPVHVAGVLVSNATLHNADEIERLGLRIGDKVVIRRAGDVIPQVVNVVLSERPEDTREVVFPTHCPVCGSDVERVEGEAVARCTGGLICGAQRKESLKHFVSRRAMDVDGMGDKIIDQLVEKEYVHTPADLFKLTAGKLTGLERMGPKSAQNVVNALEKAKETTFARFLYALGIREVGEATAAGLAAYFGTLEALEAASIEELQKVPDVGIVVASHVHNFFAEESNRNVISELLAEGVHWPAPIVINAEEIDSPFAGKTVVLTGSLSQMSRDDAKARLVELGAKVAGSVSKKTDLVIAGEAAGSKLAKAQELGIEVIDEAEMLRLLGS
# Experimental: as §1
# [4] = biological target: DNA polymerase (UniProt P10443)
# Chain of DNA polymerase (P10443 whole entry): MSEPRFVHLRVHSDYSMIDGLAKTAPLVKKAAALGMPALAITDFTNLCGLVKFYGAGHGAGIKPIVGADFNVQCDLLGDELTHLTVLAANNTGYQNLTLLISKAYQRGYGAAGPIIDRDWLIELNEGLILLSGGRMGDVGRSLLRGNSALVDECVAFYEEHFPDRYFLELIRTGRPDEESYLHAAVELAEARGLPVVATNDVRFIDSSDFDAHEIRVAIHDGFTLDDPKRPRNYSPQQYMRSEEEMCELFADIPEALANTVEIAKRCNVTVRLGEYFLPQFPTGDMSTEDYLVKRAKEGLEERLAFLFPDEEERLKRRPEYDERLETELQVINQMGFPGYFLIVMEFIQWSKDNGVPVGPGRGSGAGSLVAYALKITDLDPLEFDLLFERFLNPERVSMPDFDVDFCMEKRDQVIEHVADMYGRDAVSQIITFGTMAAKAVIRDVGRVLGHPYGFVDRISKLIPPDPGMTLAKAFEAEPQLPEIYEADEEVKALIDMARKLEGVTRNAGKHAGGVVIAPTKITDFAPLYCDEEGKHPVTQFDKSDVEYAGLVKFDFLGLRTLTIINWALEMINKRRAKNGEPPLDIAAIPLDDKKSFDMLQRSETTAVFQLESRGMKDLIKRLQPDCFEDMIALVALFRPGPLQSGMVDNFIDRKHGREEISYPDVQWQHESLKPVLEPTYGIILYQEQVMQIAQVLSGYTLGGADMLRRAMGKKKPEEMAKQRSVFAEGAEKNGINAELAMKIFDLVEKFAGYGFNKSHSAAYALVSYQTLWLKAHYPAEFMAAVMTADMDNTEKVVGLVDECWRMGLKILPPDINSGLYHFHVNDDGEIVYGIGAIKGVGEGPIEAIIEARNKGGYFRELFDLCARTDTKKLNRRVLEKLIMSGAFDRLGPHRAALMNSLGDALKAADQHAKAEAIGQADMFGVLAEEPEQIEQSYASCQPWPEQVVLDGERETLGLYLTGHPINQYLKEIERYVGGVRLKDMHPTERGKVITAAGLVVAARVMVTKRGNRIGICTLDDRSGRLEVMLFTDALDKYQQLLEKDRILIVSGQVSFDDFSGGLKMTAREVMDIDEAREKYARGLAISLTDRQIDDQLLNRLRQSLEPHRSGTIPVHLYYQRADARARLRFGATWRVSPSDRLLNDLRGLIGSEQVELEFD
# Experimental: as §1
# [5] = biological target: DNA primase (UniProt P0ABS7)
# Chain of DNA primase (P0ABS7 whole entry): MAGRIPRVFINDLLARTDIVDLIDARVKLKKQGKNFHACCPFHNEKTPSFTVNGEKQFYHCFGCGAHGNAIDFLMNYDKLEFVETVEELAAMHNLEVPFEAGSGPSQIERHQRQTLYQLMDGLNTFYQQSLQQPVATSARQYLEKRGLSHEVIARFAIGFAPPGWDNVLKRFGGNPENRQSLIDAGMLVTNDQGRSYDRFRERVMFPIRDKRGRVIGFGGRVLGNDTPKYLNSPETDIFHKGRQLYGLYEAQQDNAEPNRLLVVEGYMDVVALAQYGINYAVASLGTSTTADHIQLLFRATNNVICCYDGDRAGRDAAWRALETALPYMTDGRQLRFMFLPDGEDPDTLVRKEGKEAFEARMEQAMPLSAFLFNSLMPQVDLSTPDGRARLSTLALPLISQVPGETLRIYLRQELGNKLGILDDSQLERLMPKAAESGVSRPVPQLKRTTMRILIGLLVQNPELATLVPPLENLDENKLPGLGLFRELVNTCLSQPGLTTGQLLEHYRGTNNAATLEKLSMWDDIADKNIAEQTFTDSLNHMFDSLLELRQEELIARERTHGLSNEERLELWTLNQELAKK
# Experimental: as §1
# [6] = biological target: GlmU (UniProt A7ZTU1)
# Chain of GlmU (A7ZTU1 whole entry, looked up): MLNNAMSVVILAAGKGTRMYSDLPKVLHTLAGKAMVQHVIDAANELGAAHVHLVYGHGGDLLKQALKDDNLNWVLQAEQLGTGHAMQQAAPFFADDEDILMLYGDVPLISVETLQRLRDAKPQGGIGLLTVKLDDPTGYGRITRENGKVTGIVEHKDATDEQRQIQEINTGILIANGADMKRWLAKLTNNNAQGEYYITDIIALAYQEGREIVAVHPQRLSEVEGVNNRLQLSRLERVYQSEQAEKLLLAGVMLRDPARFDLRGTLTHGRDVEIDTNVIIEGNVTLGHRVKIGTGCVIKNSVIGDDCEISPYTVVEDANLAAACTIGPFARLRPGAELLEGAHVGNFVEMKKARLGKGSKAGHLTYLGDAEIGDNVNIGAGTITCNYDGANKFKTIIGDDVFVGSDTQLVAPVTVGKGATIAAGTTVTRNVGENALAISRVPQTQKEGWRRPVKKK
# Experimental: as §1
# [7] = biological target: Guanlyate kinase (UniProt Q0TBG1)
# Chain of Guanlyate kinase (Q0TBG1 whole entry): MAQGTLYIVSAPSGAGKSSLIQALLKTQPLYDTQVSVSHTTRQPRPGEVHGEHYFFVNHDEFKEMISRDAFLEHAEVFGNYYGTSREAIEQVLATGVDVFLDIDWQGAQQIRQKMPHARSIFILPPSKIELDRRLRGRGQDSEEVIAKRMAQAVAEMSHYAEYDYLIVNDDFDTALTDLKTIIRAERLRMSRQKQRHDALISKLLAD
# Experimental: as §1
# [8] = biological target: MurA (UniProt Q3YX52)
# Chain of MurA (Q3YX52 whole entry): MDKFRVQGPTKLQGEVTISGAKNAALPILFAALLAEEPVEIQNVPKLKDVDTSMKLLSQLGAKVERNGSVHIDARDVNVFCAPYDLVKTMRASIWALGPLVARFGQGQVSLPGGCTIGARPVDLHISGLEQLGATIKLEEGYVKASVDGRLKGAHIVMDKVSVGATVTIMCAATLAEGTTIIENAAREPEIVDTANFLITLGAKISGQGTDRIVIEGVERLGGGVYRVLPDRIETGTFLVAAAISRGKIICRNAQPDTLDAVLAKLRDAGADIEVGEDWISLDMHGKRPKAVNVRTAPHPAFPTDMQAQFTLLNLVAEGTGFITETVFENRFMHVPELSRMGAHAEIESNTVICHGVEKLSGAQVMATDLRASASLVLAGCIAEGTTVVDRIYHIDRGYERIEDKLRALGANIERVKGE
# Experimental: as §1
# [9] = biological target: T1, MurD (UniProt P14900)
# T1 sequence (whole entry): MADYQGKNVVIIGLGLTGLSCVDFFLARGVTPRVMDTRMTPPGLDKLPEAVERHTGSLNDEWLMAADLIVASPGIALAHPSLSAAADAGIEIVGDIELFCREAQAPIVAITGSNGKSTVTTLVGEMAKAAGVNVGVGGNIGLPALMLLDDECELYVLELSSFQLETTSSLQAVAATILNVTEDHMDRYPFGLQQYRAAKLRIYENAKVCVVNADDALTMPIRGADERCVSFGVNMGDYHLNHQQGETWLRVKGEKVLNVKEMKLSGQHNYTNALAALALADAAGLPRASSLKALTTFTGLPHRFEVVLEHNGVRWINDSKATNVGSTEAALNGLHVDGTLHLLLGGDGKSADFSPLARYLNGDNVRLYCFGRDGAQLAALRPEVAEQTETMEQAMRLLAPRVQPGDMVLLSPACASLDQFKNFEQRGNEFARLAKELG
# Experimental: as §1
# [10] = biological target: T2, MurF (UniProt P11880)
# T2 sequence (whole entry): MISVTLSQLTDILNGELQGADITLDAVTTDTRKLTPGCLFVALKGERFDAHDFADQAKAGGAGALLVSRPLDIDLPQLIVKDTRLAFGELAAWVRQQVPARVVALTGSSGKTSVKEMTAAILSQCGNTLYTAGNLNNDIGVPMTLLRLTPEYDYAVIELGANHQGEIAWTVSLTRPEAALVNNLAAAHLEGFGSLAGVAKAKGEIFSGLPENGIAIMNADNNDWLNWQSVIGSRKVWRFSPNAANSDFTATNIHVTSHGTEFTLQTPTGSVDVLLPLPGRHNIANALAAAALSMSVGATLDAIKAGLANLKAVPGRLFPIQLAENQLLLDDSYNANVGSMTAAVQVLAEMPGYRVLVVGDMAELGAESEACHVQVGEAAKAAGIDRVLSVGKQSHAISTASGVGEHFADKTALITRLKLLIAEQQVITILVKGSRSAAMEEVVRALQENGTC
# Experimental: as §1
# [11] = tested on: RNA polymerase
# Experimental: as §1
smiles,measurement,setting,value
Cc1cc(C2CCCCC2)n(O)c(=O)c1.NCCO,relative enzymatic activity,[1],1.114 ± 0.0086
same,relative enzymatic activity,[2],0.546 ± 0.12
same,relative enzymatic activity,[3],1.28 ± 0.12
same,relative enzymatic activity,[4],1.29 ± 0.34
same,relative enzymatic activity,[5],0.751 ± 0.22
same,relative enzymatic activity,[6],1.12 ± 0.0031
same,relative enzymatic activity,[7],1.05 ± 0.04
same,relative enzymatic activity,[8],0.975 ± 0.045
same,relative enzymatic activity,[9],0.678 ± 0.45
same,relative enzymatic activity,[10],1.02 ± 0.2
same,relative enzymatic activity,[11],0.8877 ± 0.0077
CN(C)C1C(O)=C(C(N)=O)C(=O)C2(O)C(O)=C3C(=O)c4c(O)cccc4C(C)(O)C3CC12.Cl (stereo not drawn),relative enzymatic activity,[1],0.904 ± 0.27
same,relative enzymatic activity,[2],0.696 ± 0.28
same,relative enzymatic activity,[3],1.03 ± 0.033
same,relative enzymatic activity,[4],1.37 ± 0.52
same,relative enzymatic activity,[5],0.711 ± 0.17
same,relative enzymatic activity,[6],0.9683 ± 0.0011
same,relative enzymatic activity,[7],1.05 ± 0.046
same,relative enzymatic activity,[8],0.712 ± 0.038
same,relative enzymatic activity,[9],0.627 ± 0.43
same,relative enzymatic activity,[10],0.964 ± 0.2
same,relative enzymatic activity,[11],0.857 ± 0.014
C=CC1=C(C(=O)O)N2C(=O)[C@@H](NC(=O)/C(=N/O)c3csc(N)n3)[C@H]2SC1,relative enzymatic activity,[1],0.0537 ± 0.076
same,relative enzymatic activity,[2],0.371 ± 0.1
same,relative enzymatic activity,[3],0.963 ± 0.1
same,relative enzymatic activity,[4],1.16 ± 0.24
same,relative enzymatic activity,[5],0.769 ± 0.027
same,relative enzymatic activity,[6],1.004 ± 0.0086
same,relative enzymatic activity,[7],0.947 ± 0.08
same,relative enzymatic activity,[8],0.119 ± 0.015
same,relative enzymatic activity,[9],0.599 ± 0.41
same,relative enzymatic activity,[10],0.943 ± 0.22
same,relative enzymatic activity,[11],0.785 ± 0.086
CO/N=C(\C(=O)N[C@@H]1C(=O)N2C(C(=O)O)=C(C[N+]3(C)CCCC3)CS[C@H]12)c1csc(N)n1,relative enzymatic activity,[1],0.284 ± 0.099
same,relative enzymatic activity,[2],0.202 ± 0.28
same,relative enzymatic activity,[3],1.11 ± 0.05
same,relative enzymatic activity,[4],1.12 ± 0.18
same,relative enzymatic activity,[5],0.722 ± 0.012
same,relative enzymatic activity,[6],0.943 ± 0.023
same,relative enzymatic activity,[7],1.06 ± 0.074
same,relative enzymatic activity,[8],0.144 ± 0.026
same,relative enzymatic activity,[9],0.591 ± 0.42
same,relative enzymatic activity,[10],1.15 ± 0.066
same,relative enzymatic activity,[11],0.575 ± 0.11
CCn1cc(C(=O)O)c(=O)c2cc(F)c(N3CCNCC3)nc21,relative enzymatic activity,[1],0.00427 ± 0.006
same,relative enzymatic activity,[2],0.582 ± 0.19
same,relative enzymatic activity,[3],1.03 ± 0.25
same,relative enzymatic activity,[4],0.579 ± 0.52
same,relative enzymatic activity,[5],0.684 ± 0.19
same,relative enzymatic activity,[6],1 ± 0.017
same,relative enzymatic activity,[7],0.761 ± 0.07
same,relative enzymatic activity,[8],0.839 ± 0.13
same,relative enzymatic activity,[9],0.573 ± 0.39
same,relative enzymatic activity,[10],0.982 ± 0.23
same,relative enzymatic activity,[11],0.833 ± 0.03
Cl.Cl.N=C(NCCCCCCNC(=N)NC(=N)Nc1ccc(Cl)cc1)NC(=N)Nc1ccc(Cl)cc1,relative enzymatic activity,[1],0.0297 ± 0.042
same,relative enzymatic activity,[2],0.0449 ± 0.0094
same,relative enzymatic activity,[3],0.488 ± 0.68
same,relative enzymatic activity,[4],0.365 ± 0.03
same,relative enzymatic activity,[5],0.306 ± 0.046
same,relative enzymatic activity,[6],0.9017 ± 0.0055
same,relative enzymatic activity,[7],0.341 ± 0.043
same,relative enzymatic activity,[8],0.108 ± 0.015
same,relative enzymatic activity,[9],0.545 ± 0.35
same,relative enzymatic activity,[10],0.871 ± 0.16
same,relative enzymatic activity,[11],0.0331 ± 0.011
CCC(C)CCCCC(=O)NC(CCN)C(=O)NC(C(=O)NC(CCN)C(=O)NC1CCNC(=O)C(C(C)O)NC(=O)C(CCN)NC(=O)C(CCN)NC(=O)C(CC(C)C)NC(=O)C(Cc2ccccc2)NC(=O)C(CCN)NC1=O)C(C)O.O=S(=O)(O)O (stereo not drawn),relative enzymatic activity,[1],1.09 ± 0.019
same,relative enzymatic activity,[2],0.653 ± 0.23
same,relative enzymatic activity,[3],0.982 ± 0.031
same,relative enzymatic activity,[4],1.36 ± 0.48
same,relative enzymatic activity,[5],0.688 ± 0.15
same,relative enzymatic activity,[6],1.037 ± 0.0054
same,relative enzymatic activity,[7],0.9729 ± 0.0096
same,relative enzymatic activity,[8],0.649 ± 0.024
same,relative enzymatic activity,[9],0.639 ± 0.43
same,relative enzymatic activity,[10],0.894 ± 0.25
same,relative enzymatic activity,[11],0.892 ± 0.046
COC1(NC(=O)CSCC#N)C(=O)N2C(C(=O)[O-])=C(CSc3nnnn3C)CSC21.[Na+] (stereo not drawn),relative enzymatic activity,[1],0.762 ± 0.27
same,relative enzymatic activity,[2],0.259 ± 0.32
same,relative enzymatic activity,[3],1.42 ± 0.28
same,relative enzymatic activity,[4],1.16 ± 0.3
same,relative enzymatic activity,[5],0.669 ± 0.18
same,relative enzymatic activity,[6],1.12 ± 0.035
same,relative enzymatic activity,[7],0.746 ± 0.076
same,relative enzymatic activity,[8],0.167 ± 0.022
same,relative enzymatic activity,[9],0.706 ± 0.47
same,relative enzymatic activity,[10],1.01 ± 0.2
same,relative enzymatic activity,[11],0.839 ± 0.031
COC1=C(OC)C(=O)C(CCCCCCCCCC[P+](c2ccccc2)(c2ccccc2)c2ccccc2)=C(C)C1=O,relative enzymatic activity,[1],≤ 0
same,relative enzymatic activity,[2],0.0205 ± 0.0027
same,relative enzymatic activity,[3],0.705 ± 0.021
same,relative enzymatic activity,[4],0.0027 ± 0.0017
same,relative enzymatic activity,[5],≤ 0
same,relative enzymatic activity,[6],0.155 ± 0.019
same,relative enzymatic activity,[7],≤ 0
same,relative enzymatic activity,[8],0.021 ± 0.0015
same,relative enzymatic activity,[9],0.162 ± 0.074
same,relative enzymatic activity,[10],0.211 ± 0.023
same,relative enzymatic activity,[11],0.0008799 ± 4.6e-06
CN(C)CCC=C1c2ccccc2COc2ccc(CC(=O)O)cc21.Cl,relative enzymatic activity,[1],0.496 ± 0.7
same,relative enzymatic activity,[2],0.368 ± 0.047
same,relative enzymatic activity,[3],0.922 ± 0.04
same,relative enzymatic activity,[4],1.08 ± 0.18
same,relative enzymatic activity,[5],0.755 ± 0.041
same,relative enzymatic activity,[6],0.899 ± 0.041
same,relative enzymatic activity,[7],0.935 ± 0.11
same,relative enzymatic activity,[8],0.616 ± 0.29
same,relative enzymatic activity,[9],0.566 ± 0.38
same,relative enzymatic activity,[10],1.1 ± 0.024
same,relative enzymatic activity,[11],0.7995 ± 0.0059
CC[C@@H](C)CCCCC(=O)N[C@@H](CCN)C(=O)N[C@H](C(=O)N[C@@H](CCN)C(=O)N[C@H]1CCNC(=O)[C@H]([C@@H](C)O)NC(=O)[C@H](CCN)NC(=O)[C@H](CCN)NC(=O)[C@H](CC(C)C)NC(=O)[C@@H](Cc2ccccc2)NC(=O)[C@@H](CCN)NC1=O)[C@@H](C)O,relative enzymatic activity,[1],1.66 ± 0.37
same,relative enzymatic activity,[2],0.0939 ± 0.022
same,relative enzymatic activity,[3],0.701 ± 0.47
same,relative enzymatic activity,[4],0.34 ± 0.059
same,relative enzymatic activity,[5],0.616 ± 0.13
same,relative enzymatic activity,[6],1.11 ± 0.016
same,relative enzymatic activity,[7],0.449 ± 0.055
same,relative enzymatic activity,[8],0.646 ± 0.21
same,relative enzymatic activity,[9],0.674 ± 0.44
same,relative enzymatic activity,[10],0.991 ± 0.22
same,relative enzymatic activity,[11],0.46 ± 0.03
Cl.O=C1CC2(CCCC2)CC(=O)N1CCCCN1CCN(c2ncccn2)CC1,relative enzymatic activity,[1],0.812 ± 0.33
same,relative enzymatic activity,[2],0.485 ± 0.034
same,relative enzymatic activity,[3],0.999 ± 0.1
same,relative enzymatic activity,[4],1.05 ± 0.045
same,relative enzymatic activity,[5],0.81 ± 0.029
same,relative enzymatic activity,[6],1.03 ± 0.042
same,relative enzymatic activity,[7],1 ± 0.013
same,relative enzymatic activity,[8],0.865 ± 0.1
same,relative enzymatic activity,[9],0.609 ± 0.44
same,relative enzymatic activity,[10],0.97 ± 0.21
same,relative enzymatic activity,[11],0.83 ± 0.039
Cl.N=C(N)n1cccn1,relative enzymatic activity,[1],0.0897 ± 0.13
same,relative enzymatic activity,[2],0.649 ± 0.3
same,relative enzymatic activity,[3],1.13 ± 0.067
same,relative enzymatic activity,[4],1.15 ± 0.22
same,relative enzymatic activity,[5],0.868 ± 0.027
same,relative enzymatic activity,[6],1.014 ± 0.0039
same,relative enzymatic activity,[7],0.902 ± 0.2
same,relative enzymatic activity,[8],0.813 ± 0.052
same,relative enzymatic activity,[9],0.613 ± 0.43
same,relative enzymatic activity,[10],0.939 ± 0.23
same,relative enzymatic activity,[11],0.787 ± 0.012
